DT40 TDP1 no CPT: qHTS for Inhibitors of human tyrosyl-DNA phosphodiesterase 1 (TDP1): qHTS in cells in absence of CPT. DT40 Tdp1-/- hTDP1 cells, no CPT, ATP luminescence, 48 h. Potency, µM (series often up to 46.2 µM), for inactives: top-dose activity change, negative = growth inhibition, most hits filed as inhibitors. 15% of 420,000 active. AID 686978, 2013; note: potency is the fitted concentration of half-maximal effect; nearly all actives have a fitted effect of over 55% in size
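Readout: luminescence from CellTiter-Glo after 30 min in the dark at RT. Cells: DT40 Tdp1-/- with stable hTDP1, 400/well. Exposure: compounds alone, ≥48 hr, 37 °C.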
HT1080NT lethal: kills 2HG-producing HT-1080-NT fibrosarcoma cells. 1.6% of 360,000 active. Potency, µM (series often up to 46.1 µM), without a hit: top-dose activity, negative = less viability, most hits filed as cytotoxic. HT-1080-NT fibrosarcoma viability, CellTiter-Glo ATP luminescence, 48 h;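 note: NT is the 2HG producing partner of a matched IDH1 knockdown line; potency is the fitted concentration of half-maximal effect; 0% = DMSO-treated cells and -100% = media-only wells without cells; nearly all actives have a fitted effect of over 55% in size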
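Compounds were tested in concentration-response format on HT-1080-NT cells for 48 hours at 37 degrees C. Cell viability came from CellTiter-Glo luminescence; curves were classified by r2, response magnitude and activity.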
DT40 TDP1 CPT: DT40-hTDP1 cell growth loss with CPT; chicken DT40 Tdp1-/-;hTDP1 cells + 20 nM CPT, ATP luminescence, 48 h; Potency, µM (highest dose often 46.2 µM), without a hit: at the top dose activity change, negative = growth inhibition, usual class: inhibitors; 12% of 420,000 active; AID 686979; note: potency is the fitted concentration of half-maximal effect; nearly all actives have a fitted effect of over 55% in size
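Cell growth measured by CellTiter-Glo luminescence after a minimum 48 h, 37 C compound exposure with 20 nM CPT in Tdp1-knockout DT40 cells stably expressing hTDP1, seeded 400/well; qHTS titration format.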
ELG1 DNA repair: inhibitors of ELG1-dependent DNA repair in HEK293T cells; 2.3% of 330,000 active; Potency, µM (highest dose often 46.1 µM), without a hit: top-dose activity change, negative = inhibition, usual class: inhibitors; HEK293T ELG1-luciferase reporter, luminescence, 16 h; DNA damage induced by 5-fluorouridine; note: potency is the fitted concentration of half-maximal effect; nearly all actives have a fitted effect of over 55% in size
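5-Fluorouridine DNA damage + compound/DMSO, 2,000 cells/well, 16 h, 37 °C/5% CO2. ONE-Glo, 30 min RT, luminescence. Readout = decrease in reporter signal.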
IL1B secr inh: inhibitors of inflammasome signaling (IL-1 beta secretion). AID 743279. THP-1 LPS/ATP IL-1B secretion, AlphaLISA, 16 h; stronger effect = lower value. 4.7% of 360,000 active. activity change, % at 57.5 µM; in the data active = activity change below about -50%; inconclusive = mostly about -30% to -49%
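Secreted IL-1B measured by AlphaLISA bead assay after 16 h compound exposure of THP-1 cells; compounds (final up to 57.5 uM) added 1 h before LPS (250 ng/mL) and ATP (1.25 mM) stimulation; lower signal means less secretion.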
HT1080 IDH1KD tx: HT-1080 IDH1 knockdown cell toxicity (counter line) | HT-1080 IDH1 knockdown viability, ATP luminescence, 48 h | Potency, µM (top dose mostly 46.1 µM), for inactives: at the top dose activity, negative = toxicity, most hits filed as cytotoxic | 2% of 360,000 active | AID 686971;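 note: potency is the fitted concentration of half-maximal effect; 0% = DMSO wells and -100% = cell-free medium wells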
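In this qHTS, HT-1080 cells depleted of IDH1 are exposed for 48 h at 37 °C to compound titrations. Toxicity is scored from CellTiter-Glo luminescence, with DMSO as full viability and medium alone as none.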
Starred values were filed as active, the others as inactive; ? = inconclusive; . = not tested or not shown; [ ] = remark or other dose. An excerpt weighted towards active compounds, which were near 19% of everything screened. Unless noted, calls come from the whole dose curve; as a rule, active = well fitted curve in the direction sought with a large enough effect; inconclusive = small, poorly fitted or top-dose-only effect, or another doubt; inactive = no such curve, though single readings can be large; an effect the other way counts as inactive or inconclusive. Unless noted, % is set by controls: 0 for no effect and ±100 for the full control effect.

SMILES | DT40 TDP1 no CPT | HT1080NT lethal | DT40 TDP1 CPT | ELG1 DNA repair | IL1B secr inh | HT1080 IDH1KD tx
COc1ccc(C(CNC(=O)CSc2ccccc2C)N(C)C)cc1 (stereo unspecified) | ? | -20% | 7% | 8% | -5 | -1%
CCOC(=O)c1cc(-c2ccccc2)n(CC(=O)Nc2ccc(OC)cc2)c1C | ? | -9% | -29% | -2% | -9 | -8%
NCCNC(=O)Cn1c(=O)c2c3c(sc2n(Cc2ccccc2)c1=O)CCCC3 | 23µM* | ? | 21µM* | 0% | -78* | ?
COc1ccc2c(=O)c3c(=O)n(CCc4ccccc4)c(C(C)C)nc3oc2c1 | 15µM* | -1% | 26µM* | -27% | 12 | 13%
CCOc1ccccc1CNC(=O)CSc1n[nH]c(-c2ccccc2Cl)n1 | 23µM* | . | 13µM* | . | . | .
Cc1[nH]c2ccccc2c1/C=N/NC(=O)c1ccccc1 | ? | 3% | -15% | ? | 20 | -2%
Cc1ccc(C)c(NC2=C(c3ccc(C(F)(F)F)cc3)C(=O)c3ccccc32)c1 | 5.8µM* | . | 5.8µM* | . | . | .
CCOC(=O)C1CCCN(c2c(Nc3cc(C)cc(C)c3)c(=O)c2=O)C1 (stereo unspecified) | -26% | 14% | -10% | -12% | -12 | 8%
O=C(NCc1ccc(F)cc1)c1ccc2c(c1)S(=O)(=O)c1ccccc1C2=O | ? | -1% | -26% | . | -6 | 0%
CCOC(=O)c1oc2ccccc2c1NC(=O)c1ccc2c(c1)OCO2 | -23% | 2%[9.24 µM] | -19% | 0% | 4 | 8%
Cc1ccc(OS(=O)(=O)c2ccccc2)c(/C=N/N=C2\NC(=O)C(C)S2)c1 (stereo unspecified) | 18µM* | -2% | ? | 2% | -3 | -24%
COc1cccc(OC)c1-c1nn2c(-c3cc(-c4ccccc4)n[nH]3)nnc2s1 | ? | ? | 18µM* | ? | -2 | ?
O=C(CN1CCN(c2cccc(Cl)c2)CC1)c1ccc(O)cc1O | ? | -8% | ? | -3% | 22 | -2%
CCN(CC)C(CNC(=O)c1cc(=O)[nH]c2ccccc12)c1ccccc1Cl (stereo unspecified) | -15% | -1% | -1% | 0% | 4 | 6%
COc1ccccc1C(=O)NCC(c1cccs1)N1CCc2ccccc21 (stereo unspecified) | 18µM* | -1% | 21µM* | ? | -1 | -15%
COc1ccc(OC)c(NCCN2C(=O)c3ccccc3C2=O)c1 | -29% | 5% | 6% | . | -3 | -1%
N#Cc1c(NC(=O)c2ccccc2)sc2c1CCCCC2 | ? | -3% | 3% | ? | ? | -9%
CC(Oc1ccc2ccc(=O)oc2c1)C(=O)c1ccccc1 (stereo unspecified) | -18% | 19% | 5% | 22% | -8 | 15%
C[C@H](NCc1c[nH]c2ccccc12)c1ccccc1 | ? | -11% | 21µM* | 12% | 0 | 0%
CC1(C(=O)Nc2ccc3c(c2)OCCO3)CN(S(C)(=O)=O)CC(=O)N1Cc1cccs1 (stereo unspecified) | 2% | ? | 14% | . | -19 | 1%
O=C(C[C@H]1C/C=C\C[C@H](NC(=O)OCC2c3ccccc3-c3ccccc32)C(=O)OC[C@@H]2CCCN2C1=O)N[C@H](CO)Cc1ccccc1 | 9.2µM* | 8% | 10µM* | 16% | 22 | 4%
CCOC(=O)Cc1csc(NC(=O)c2ccc3ncsc3c2)n1 | ? | 20% | ? | ? | 0 | -6%
CCN(CC)C(=O)C1=C(C)N(Cc2ccc(OC)cc2)C(=O)C(CC(=O)NCc2cccc3ccccc23)C1 (stereo unspecified) | 23µM* | -11% | ? | . | -3 | -2%
C[C@@H]1CNC(=O)c2c(C(=O)NCC(=O)OC(C)(C)C)ncn21 | -28% | 17% | 3% | . | -3 | 9%
CCCC(=O)C1=C(c2ccccc2)C(C#N)(C#N)C(C#N)=C1N | 15µM* | -2% | 18µM* | 8% | -13 | -3%
SMILES | DT40 TDP1 no CPT | HT1080NT lethal | DT40 TDP1 CPT | ELG1 DNA repair | IL1B secr inh | HT1080 IDH1KD tx
CC(C)c1ccc(N2C(=O)N(Cc3ccccc3Cl)c3ccccc3S2(=O)=O)cc1 | 18µM* | . | ? | . | . | .
Cc1c(C(=O)NCc2cccnc2)oc2ccc(S(=O)(=O)N3CC(C)CC(C)C3)cc12 (stereo unspecified) | -29% | -20% | ? | -6% | 36 | -11%
CCOC(=O)C1CCN(C(=O)c2oc3ccc4c(c3c2C)C(O)CC2(CCCCC2)O4)CC1 (stereo unspecified) | ? | -16% | ? | -15% | 6 | -21%
COc1ccc(Nc2cc(C(=O)NCCc3ccccc3)c3ccccc3n2)cc1OC | -1% | . | -4% | . | . | .
CCCS(=O)(=O)c1nc(S(=O)(=O)c2ccc(C)cc2)c(NCc2ccccn2)s1 | ? | -1% | ? | 29% | -16 | -10%
Cc1ccc(Cn2c(O)c(N=NC(=S)Nc3ccccc3F)c3cc(S(=O)(=O)N4CCOCC4)ccc32)cc1 | 2.1µM* | -12% | 3.7µM* | ? | -12 | -12%
COc1ccc(S(=O)(=O)N2CCN(C(=O)CN3C(=O)NC(C)(c4ccc5ccccc5c4)C3=O)CC2)cc1 (stereo unspecified) | 23µM* | -8% | ? | ? | -16 | -10%
Cc1cccc(NC(=O)COC(=O)C(NC(=O)c2cccc(S(=O)(=O)N3CCOCC3)c2)C(C)C)c1 (stereo unspecified) | -5% | 0% | -12% | . | 16 | 6%
CCN1CCN(c2ccc(S(=O)(=O)N3CCCCC3)cc2NC(=O)C(C)Oc2ccc(F)cc2)CC1 (stereo unspecified) | 18µM* | 2% | 18µM* | ? | ? | 11%
C#CC[N+](C)(C)CCCCCCCC | ? | ? | ? | 9% | -54* | ?
CC(C)NC(=O)N1[C@H](c2cccs2)[C@@H](C)C(=O)[C@@H](C)[C@@H]1c1cccs1 | ? | . | 15µM* | . | . | .
Cc1ccccc1C1(CC(=O)N2CCC[C@H]2C(N)=O)CC(=O)N(C2CCCC2)C1=O (stereo partly specified) | -3% | . | 20%[9.04 µM] | . | . | .
Cc1cc(=O)[nH]c(N/N=C/c2c(C)oc3ccccc23)n1 | ? | 12% | 12µM* | 1% | 0 | 19%
CCCS(=O)(=O)NC(=O)C1(C)CCN(C(=O)CSc2ccccc2)C1 (stereo unspecified) | 3% | 13% | -7% | . | 15 | 15%
Cc1cccc(C)c1NC(=S)NCCc1ccc(O)c(O)c1 | 13µM* | -5% | 16µM* | ? | 12 | -9%

Bioassay records: PubChem BioAssay, National Center for Advancing Translational Sciences (NCATS)
